High-throughput results: PubChem BioAssay, The Scripps Research Institute Molecular Screening Center
CHO-K1 Ca ag: counter-screen for M1 agonists: effect in parental CHO-K1 cells; Fluo-8 calcium fluorescence; scaled to maximal ATP response, vehicle zero; activation, % at 3 µM; actives 0.48% (n = 360,000); AID 602248; in the data active = activation above about 15%;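 note: untransfected CHO-K1 host cells lacking M1 receptor as counterscreen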
M1 antag: blocks human M1 muscarinic receptor | CHO-K1 hM1, Fluo-8 calcium fluorescence, ACh EC80 antagonist | inhibition, % at 3 µM | P11229 | actives 1.3% (n = 360,000);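 active = percent inhibition above its own plate's cutoff, namely the mean of that plate's compound wells plus 3 SD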;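 note: peak over basal fluorescence ratio during 140 s after agonist addition; 0% = ACh EC80 plus DMSO and 100% = DMSO alone without agonist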
Target sequence (P11229 whole entry, looked up): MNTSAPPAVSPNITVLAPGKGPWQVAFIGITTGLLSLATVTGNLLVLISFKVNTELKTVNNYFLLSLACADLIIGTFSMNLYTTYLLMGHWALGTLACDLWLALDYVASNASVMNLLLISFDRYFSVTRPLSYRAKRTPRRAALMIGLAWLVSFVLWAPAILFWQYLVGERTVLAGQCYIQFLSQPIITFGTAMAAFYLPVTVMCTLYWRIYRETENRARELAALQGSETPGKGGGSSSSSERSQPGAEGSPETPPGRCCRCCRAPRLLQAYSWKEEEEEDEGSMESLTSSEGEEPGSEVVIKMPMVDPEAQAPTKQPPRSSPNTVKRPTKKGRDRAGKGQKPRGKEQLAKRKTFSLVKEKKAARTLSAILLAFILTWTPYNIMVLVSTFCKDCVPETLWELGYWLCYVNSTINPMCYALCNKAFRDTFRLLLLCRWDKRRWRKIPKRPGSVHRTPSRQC
CHO-K1 Ca antag: M1 antagonist counterscreen hit in parental CHO-K1 cells; ATP-induced calcium, Fluo-8 fluorescence; inhibition, % at 3 µM; actives 0.6% (n = 360,000);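 active = inhibition above a per-plate cutoff, the plate's mean sample inhibition plus 3 SD, cut at about 24% in these data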;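 note: 0% = DMSO plus EC80 ATP and 100% = DMSO alone without ATP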
CHO-K1 Ca PAM: M1 PAM counterscreen hit in parental CHO-K1 cells; activation, % at 3 µM; actives 0.02% (n = 360,000); AID 602247; ATP EC20, Fluo-8 calcium fluorescence; 0% at ATP EC20, 100% at ATP max;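 active = activation above the run cutoff, the mean activation of all test compounds plus 3 SD, cut at about 40% in these data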;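 note: peak over basal fluorescence ratio in a 140 s read after ATP addition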
CHRM1 agonist: human M1 muscarinic receptor agonism; CHO-K1 hM1, Fluo-8 calcium fluorescence, agonist mode; 0% DMSO, 100% acetylcholine EC100; actives 0.33% (n = 360,000); AID 588814; P11229; activation, % at 3 µM;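 active = activation above the run's mean compound activation plus 3 SD, cut at about 16% in these data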;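 note: peak over basal fluorescence ratio within a 140 s kinetic read after compound addition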
M1 PAM: potentiates human M1 receptor response to acetylcholine; P11229; CHO-K1 hM1, Fluo-8 calcium fluorescence, ACh EC20; 0% = ACh EC20, 100% = maximal ACh; activation, % at 3 µM; actives 0.088% (n = 360,000); AID 588819; in the data active = activation above about 19%, passing the limit was not always enough
An asterisk follows results filed as active; x = not tested or not shown. Hits are enriched below; roughly 2.3% of the tested compounds scored in any of these assays.

SMILES	CHO-K1 Ca ag	M1 antag	CHO-K1 Ca antag	CHO-K1 Ca PAM	CHRM1 agonist	M1 PAM
COc1ccc(N2CCN(C3CCCN(C(=O)CCN4CCCCO4)C3)CC2)cc1 (stereo unspecified)	1	-13	-9	3	-4	8
CC(C)=CC(=O)N1CCC(n2nccc2NC(=O)CCc2ccccc2)CC1	0	3	40*	7	-6	-1
CCOC(=O)C1CCN(CC(C)(C)NS(=O)(=O)c2ccc(C)cc2)CC1	2	-27	-15	4	-12	27*
Cc1ccccc1Nc1nc(N)nc(CSc2nc3ccccc3c(=O)n2CCCO)n1	4	-15	-26	19	1	-2
S=C(Nc1ccccc1)Nc1ccc(OCc2ccccc2)cc1	0	-8	26*	-8	-4	4
Clc1cccc(/C=N/N2CCN(Cc3ccccc3)CC2)c1	1	-1	4	-8	3	15
CC[n+]1c(/C=C/N(C)c2ccccc2)n(-c2ccccc2)c2ccc(-c3nc4ccccc4s3)cc21	6	98*	34*	-2	-6	-30
CC[N+](CC)(CC)CCC(O)(c1ccccc1)C1CCCCC1 (stereo unspecified)	1	98*	-7	13	-5	-25
CCOc1cccc(CN2CCC(Oc3ccc(C(=O)NCc4ccccn4)cc3)CC2)c1	1	77*	-7	-6	-5	-23
O=C(NNC(=S)NC(=O)c1ccccc1Cl)c1cccc([N+](=O)[O-])c1	2	17	14	0	19*	-8
COc1cccc(-c2nc(-c3ccc4c(c3)-c3ccccc3S4(=O)=O)c(-c3ccccc3)[nH]2)c1OC	-1	5	27*	-9	2	2
Cc1ccc(Sc2ccc(NC(=O)CCN3C(=O)NC4(CCCC4)C3=O)cc2)c(C)c1	4	35*	3	16	-5	-14
Cc1onc(-c2ccccc2)c1C(=O)NNC(=O)c1ccccc1O	1	-6	-10	9	-3	4
COc1cccc(CNC(=O)C2(C)CCCCN2C)c1 (stereo unspecified)	1	-20	-8	18	-9	16
CCOC(=O)[C@H]1[C@H]2COc3ccccc3[C@@H]2N2C(=O)CNC(=O)[C@@]12C	1	-8	-12	2	0	9
CCCCCOC(=O)Cn1c(=O)oc2ccccc21	0	-8	1	10	-8	5
Cc1ccc(Cl)cc1NC(=O)c1ccc(CSc2nnnn2C)cc1	1	11	26*	-5	-4	-1
O=C1c2ccccc2C(O)N1Cc1ccc2c(c1)OCO2 (stereo unspecified)	4	28*	15	-9	0	-11
CC(C)(C)S(=O)(=O)N1C[C@@H]2C(=CC[C@H]3C(=O)N(c4ccccc4)C(=O)[C@@H]23)[C@@H]1CCO	0	-21	-3	4	-4	7
CC(=O)Nc1ccc(S(=O)(=O)N2CCN(Cc3csc(C)n3)CC2)cc1	1	-10	-6	15	-2	9
CCN1CCc2nc(NC(=O)c3ccccc3)sc2C1	0	4	2	-2	-5	2
CSCCC(NC(=O)c1ccco1)C(=O)NCC1CCCCC1 (stereo unspecified)	0	-24	-18	2	-1	24*
C/C(=N\NC(=O)CN1CCOCC1)C(C)(C)C	0	-21	-12	-6	0	8
Cc1ccccc1NC(=O)c1ccc(CN2CCC(Cc3ccccc3)CC2)cc1	1	55*	7	-2	-4	-21
O=C(Nc1nnc(CCN2CCCCC2)s1)c1ccccc1Cl	20*	-14	-5	11	-7	5
Cn1c(=O)cc(C(=O)N/N=C/c2ccc(F)cc2)[nH]c1=O	0	9	-6	18	-3	3
CCCc1ncc(C(=O)c2ccc(OC)cc2)n1C	19*	1	6	15	-4	2
CCN1CCN(C(=O)c2cc(COc3ccc4ncccc4c3)on2)CC1	11	10	-4	14	3	-2
O=S(=O)(c1cccc(COc2ccc(Cl)cc2Cl)c1)N1CCOCC1	3	-12	-7	11	-2	6
CCOc1ccc2[nH]c3c(N4CCc5ccccc5C4)ncnc3c2c1	2	-12	-5	7	0	21
